BoNT F protease – blocks Botulinum neurotoxin F light chain protease; 360,000 compounds, 0.22% hits; Multiplex microsphere protease cleavage assay, flow cytometry; inhibition, % at 10 µM; in the data active = inhibition above about 35%, passing the limit was not always enough; inconclusive = no clear call, values can overlap the other calls
MazEF act – MazEF (E. coli) toxin RNase activation; FAM/BHQ RNA-DNA oligo cleavage fluorescence, 5 h; P0AE70; 350,000 compounds, 0.32% hits; activation, % at 20 µM; in the data active = activation above about 50%
Target sequence (P0AE70 whole entry, looked up): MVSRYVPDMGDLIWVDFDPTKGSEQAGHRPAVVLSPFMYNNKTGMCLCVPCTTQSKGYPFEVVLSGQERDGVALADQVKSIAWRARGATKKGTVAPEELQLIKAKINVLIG
Anthrax LF prot – blocks Bacillus anthracis lethal factor protease; P15917; multiplex microsphere protease cleavage assay, LF; inhibition, % at 10 µM; 360,000 compounds, 0.12% hits
Autofluor counter – counter-screen for toxin protease inhibitors: compound fluorescence; compound autofluorescence counterscreen, microsphere flow cytometry; hits give high values; fluorescence intensity (concentration not given with the values); 360,000 compounds, 3.1% hits; AID 624483; in the data active = fluorescence intensity above about 16000; inconclusive = no clear call, values can overlap the other calls
BoNT-A LC inh2 – BoNT A light chain protease inhibition; multiplex microsphere protease substrate cleavage, flow cytometry; inhibition, % at 10 µM; 360,000 compounds, 0.17% hits; AID 588499
Each line names hits and unclear results; the compound was inactive in the other large screens. Rows were chosen to be rich in hits. Some 3.7% of all compounds tested hit in one or more screens of this group. Rule as the data show it, unless noted: active = inhibition above about 30%; inconclusive = no clear call, values can overlap the other calls; inactive = below that.

CCOC(=O)[C@H]1[C@H]2COc3ccc(Cl)cc3[C@@H]2N2C(=O)CN(Cc3ccc(Cl)cc3)C(=O)[C@@]12C	none
COc1cccc2cc(C(=O)Nc3ccc(S(=O)(=O)NCC4CCCO4)cc3)c(=O)oc12 (configuration not stated)	Autofluor counter 24536
CNc1c([N+](=O)[O-])cnn1-c1ccc(C)cc1	Autofluor counter 23938
O=C(NCCCN1CCOCC1)C(C(=O)c1ccccc1)n1ccccc1=O (configuration not stated)	Autofluor counter 22755
COc1cccc(C(NC(C)=O)c2nc(-c3ccoc3)cs2)c1 (configuration not stated)	none (no result: MazEF act)
Cc1ccc2nc(C(C)(C)C)c(Cc3ccccc3C(F)(F)F)n2c1	none (no result: MazEF act)
COC(=O)c1ccc(Oc2nc(Nc3ccccc3)nc(N(C)C)n2)cc1	Autofluor counter 20995
COc1ccc(NC(=O)c2cncc(Br)c2)c(S(=O)(=O)N2CCOCC2)c1	none
O=C(Cc1cccs1)Nc1nc2c(s1)CCCC2	Autofluor counter 17280
Cc1c(NC(=O)C(C)OC(=O)Cc2ccccc2)c(=O)n(-c2ccccc2)n1C (configuration not stated)	Autofluor counter 24503
CC(=O)N(Cc1ccccc1)c1c(N)nc(N)[nH]c1=O	none
O=C(CCn1c(=O)oc2ccccc21)NCCN1CCc2ccccc2C1	Autofluor counter 20382
COc1cccc(CNC(=O)CCn2c(=O)oc3ccccc32)c1	Autofluor counter 25239
COc1cccc(S(=O)(=O)NC2CCN(C#N)C2)c1 (configuration not stated)	none
CCC(C)C(CO)NCCCn1cnc(C(=O)Nc2ccc(C)c(C)c2)n1 (configuration not stated)	none
C=CCN1C(=O)/C(=C/c2ccsc2)SC1=S	none
CN(C)c1ccc(-c2ccnc3c2CC(C)(C(=O)Nc2cccc(Oc4ccccc4)c2)O3)cc1 (configuration not stated)	none (no result: MazEF act)
c1ccc(COc2ncnc3c2ncn3CCCNC2CCN(Cc3ccccc3)CC2)cc1	none
CNc1c([N+](=O)[O-])cnn1-c1ccccc1F	none
O=C(NCc1cccnc1)C(C(=O)c1ccc(F)cc1)n1ccccc1=O (configuration not stated)	Autofluor counter 22039, BoNT-A LC inh2 inconclusive
COC(=O)N1C2CCCCC2=NN(c2ccccc2)N1C(=O)OC (configuration not stated)	none (no result: MazEF act)
CC1(Oc2ccccc2-c2ccn[nH]2)CCN(Cc2ccc(OC(F)(F)F)cc2)C1 (configuration not stated)	none (no result: MazEF act)
COc1ccc2c(c1)c1nc3ccccc3nc1n2Cc1ccc(OC)c(OC)c1	MazEF act 116
COc1cccc2cc(NC(=O)C3CCCCC3)c(=O)oc12	Autofluor counter 21365, BoNT-A LC inh2 inconclusive
Cc1cccc(NC(=S)NNC(=O)CCn2cc(C)cn2)c1	Autofluor counter 22732, BoNT-A LC inh2 inconclusive
Nc1cc(=O)nc(SCC(=O)N(C2CCCCC2)C2CCCCC2)n1-c1ccccc1	Autofluor counter 16646, BoNT-A LC inh2 inconclusive
CSc1ccccc1NC(=O)Nc1ccc(F)c(Cl)c1	Autofluor counter 24571
COc1ccc(C(C(=O)NC2CCCC2)N(C(=O)c2snc(-c3ccc(F)cc3)c2N)c2ccc(F)cc2)cc1 (configuration not stated)	Autofluor counter 24202
CC1=CC(C)(C)Nc2ccc(OS(=O)(=O)c3ccc(C)cc3)cc21	Autofluor counter 17799
O=C(O)C(c1ccccc1)N1C(=O)/C(=C\c2ccc(-c3ccccc3Cl)o2)SC1=S (configuration not stated)	BoNT-A LC inh2 41
COc1ccccc1OCC(=O)O	none
FC(F)(F)c1cc(C(F)(F)F)c2ccc(N3CCOCC3)nc2n1	none
COc1cc(CNC(=O)c2cc(-c3ccc(F)cc3C)n[nH]2)cc(OC)c1	none (no result: MazEF act)
O=C(Nc1ccc(Cl)cc1C(=O)NCC1CCCO1)c1ccco1 (configuration not stated)	Autofluor counter 23431
Cc1nn(Cc2cccc(F)c2)c(C)c1NC(=O)c1ccc(COc2ccccc2Cl)cc1	none
C#CCNC(=O)C1=C[C@H](C)C[C@H](OCc2ccc(CO)cc2)O1	none
Cn1nnc(-c2ccc(OCc3ccccc3F)cc2)n1	Autofluor counter 23800
O=C(Nc1ccccc1-c1ccccc1NC(=O)c1ccco1)c1ccco1	none
Nc1cc(N)nc(SCC(=O)Nc2ccccc2)n1	none
O=C(CCCN=C1NS(=O)(=O)c2ccccc21)OCC(=O)c1ccccc1Cl	Autofluor counter inconclusive
O=C(CN(Cc1cccs1)C(=O)CNS(=O)(=O)c1ccccc1)NCc1ccco1	none
CN(CCOc1ccccc1)C(=O)c1cc(S(=O)(=O)N2CCOCC2)c(Cl)cc1Cl	none
CCCCCC1C(C(=O)OCC)C(=O)NC1(C(=O)OCC)C(=O)OCC (configuration not stated)	none
O=C(NNC(=O)C1CCCCC1)c1cnccn1	Autofluor counter 22696
CCCN=C1N/C(=C\c2ccco2)C(=O)N1c1ccccc1	MazEF act 52
COCCCNC(=O)c1c(NC(=O)c2ccccc2Cl)n(Cc2ccccc2)c2nc3ccccc3nc12	Autofluor counter 18554, BoNT-A LC inh2 inconclusive
COc1cc2c(cc1OC)[C@@H](Cc1ccc(OCCC#N)cc1)N(C)CC2	BoNT F protease 39.8
Cc1cccnc1C(c1ccc(F)cc1)N(C)C(=O)C1CCN(CCOc2ccc(Cl)cc2Cl)CC1 (configuration not stated)	none (no result: MazEF act)
CN(C)c1ccc(CC(=O)N2CCCC(c3cc(C(=O)Nc4ccc(F)c(Cl)c4)no3)C2)cc1 (configuration not stated)	none (no result: MazEF act)
COc1ccc(NC(=O)CSc2nc3n[nH]c(C)c3c(=N)n2-c2ccc(Cl)c(C)c2)cc1OC	MazEF act 110.9
O=C(/C=C/c1ccccc1)CC(O)(c1ccccc1)C(F)(F)C(F)F (configuration not stated)	none
CCCCNC(=O)C1(C)CCN1C(=O)c1ccc2c(c1)C(C)(C)CCC2(C)C (configuration not stated)	none (no result: MazEF act)
C[C@H](CO)N1C[C@H](C)[C@@H](CN(C)S(=O)(=O)c2cccc(C#N)c2)OCc2cn(nn2)CCCC1=O	none
Cc1ccc(CNc2nc3cc(-c4ccccc4)sc3c(=O)n2C)c(C)c1	none (no result: MazEF act)
O=C(NCc1ccccc1)C(C(=O)c1ccc(F)cc1)n1ccccc1=O (configuration not stated)	none
CC(=O)Oc1ccc(OC(C)=O)c(SCCCCCN2CCOCC2)c1	Autofluor counter 23369
O=C(Nc1cccnc1)Nc1ccc(F)c(Cl)c1	Autofluor counter 23140, BoNT-A LC inh2 inconclusive
CCc1nnc(NC(=O)CSc2nnc(-c3ccco3)n2CC)s1	Autofluor counter 22759
CCOC(=O)c1c(NC(=O)CN2CCOCC2)sc(C(=O)NC)c1C	Autofluor counter 22110
O=C(COc1ccc(Br)cc1)NCCCNC(=O)c1cccnc1	Autofluor counter inconclusive

Source: PubChem BioAssay
